Data: ChEMBL document CHEMBL1961873, “Compounds: GSK PKIS; Assays: Nanosyn kinase panel” (2012)

Tests used:
[1] = target: Sphingosine kinase 1 (Homo sapiens) (UniProt Q9NYA1); conditions: at 1 µM;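 further: mean SPHK1 inhibition value reported from the GSK PKIS kinase panel screen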
[2] = target: T1, Sphingosine kinase 2 (Homo sapiens) (UniProt Q9NRA0); conditions: at 0.1 µM
T1 sequence (whole entry): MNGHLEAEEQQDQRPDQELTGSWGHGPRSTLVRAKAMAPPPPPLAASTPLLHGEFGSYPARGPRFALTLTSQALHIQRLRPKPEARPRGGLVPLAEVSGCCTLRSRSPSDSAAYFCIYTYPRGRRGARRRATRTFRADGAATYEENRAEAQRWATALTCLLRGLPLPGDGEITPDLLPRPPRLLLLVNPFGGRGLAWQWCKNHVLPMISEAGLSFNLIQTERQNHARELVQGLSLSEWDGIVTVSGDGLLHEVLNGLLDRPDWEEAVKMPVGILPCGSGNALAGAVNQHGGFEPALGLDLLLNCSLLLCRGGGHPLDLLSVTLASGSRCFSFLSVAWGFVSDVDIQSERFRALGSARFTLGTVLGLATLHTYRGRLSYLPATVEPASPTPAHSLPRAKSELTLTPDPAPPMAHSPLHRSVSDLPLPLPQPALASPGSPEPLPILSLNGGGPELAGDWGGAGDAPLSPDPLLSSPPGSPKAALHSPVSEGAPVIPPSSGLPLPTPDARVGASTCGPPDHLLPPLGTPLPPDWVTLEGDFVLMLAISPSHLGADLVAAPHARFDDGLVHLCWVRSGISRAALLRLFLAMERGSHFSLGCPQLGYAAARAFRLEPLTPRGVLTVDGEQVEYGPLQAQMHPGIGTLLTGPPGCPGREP

[3] = target: T1, Sphingosine kinase 2 (Homo sapiens); conditions: at 1 µM
[4] = target: Casein kinase II subunit alpha (Homo sapiens) (UniProt P68400); conditions: at 0.1 µM
[5] = target: Casein kinase II subunit alpha (Homo sapiens) (UniProt P68400); conditions: at 1 µM
[6] = target: T2, Inhibitor of nuclear factor kappa-B kinase subunit alpha (Homo sapiens) (UniProt O15111); conditions: at 0.1 µM
T2 sequence (whole entry): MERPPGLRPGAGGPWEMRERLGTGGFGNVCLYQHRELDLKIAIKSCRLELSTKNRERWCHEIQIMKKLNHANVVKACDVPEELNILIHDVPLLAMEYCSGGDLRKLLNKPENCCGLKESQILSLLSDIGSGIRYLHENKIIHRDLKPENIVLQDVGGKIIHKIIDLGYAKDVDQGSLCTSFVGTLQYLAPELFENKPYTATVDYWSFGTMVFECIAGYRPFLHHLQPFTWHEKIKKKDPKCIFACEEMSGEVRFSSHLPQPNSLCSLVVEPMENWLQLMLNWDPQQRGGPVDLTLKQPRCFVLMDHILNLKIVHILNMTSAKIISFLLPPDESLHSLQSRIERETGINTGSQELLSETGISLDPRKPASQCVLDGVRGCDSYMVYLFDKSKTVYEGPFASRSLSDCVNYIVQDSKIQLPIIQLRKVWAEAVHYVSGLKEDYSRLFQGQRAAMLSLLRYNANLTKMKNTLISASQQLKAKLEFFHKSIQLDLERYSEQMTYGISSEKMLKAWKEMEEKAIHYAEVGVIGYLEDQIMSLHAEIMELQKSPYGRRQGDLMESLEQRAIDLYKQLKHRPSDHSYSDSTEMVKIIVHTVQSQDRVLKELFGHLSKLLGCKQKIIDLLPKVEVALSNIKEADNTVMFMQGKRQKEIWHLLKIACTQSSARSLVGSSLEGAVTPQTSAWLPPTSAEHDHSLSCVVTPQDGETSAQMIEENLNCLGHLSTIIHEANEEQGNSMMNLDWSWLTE

[7] = target: T2, Inhibitor of nuclear factor kappa-B kinase subunit alpha (Homo sapiens); conditions: at 1 µM
[8] = target: T3, Inhibitor of nuclear factor kappa-B kinase subunit beta (Homo sapiens) (UniProt O14920); conditions: at 0.1 µM
T3 sequence (whole entry): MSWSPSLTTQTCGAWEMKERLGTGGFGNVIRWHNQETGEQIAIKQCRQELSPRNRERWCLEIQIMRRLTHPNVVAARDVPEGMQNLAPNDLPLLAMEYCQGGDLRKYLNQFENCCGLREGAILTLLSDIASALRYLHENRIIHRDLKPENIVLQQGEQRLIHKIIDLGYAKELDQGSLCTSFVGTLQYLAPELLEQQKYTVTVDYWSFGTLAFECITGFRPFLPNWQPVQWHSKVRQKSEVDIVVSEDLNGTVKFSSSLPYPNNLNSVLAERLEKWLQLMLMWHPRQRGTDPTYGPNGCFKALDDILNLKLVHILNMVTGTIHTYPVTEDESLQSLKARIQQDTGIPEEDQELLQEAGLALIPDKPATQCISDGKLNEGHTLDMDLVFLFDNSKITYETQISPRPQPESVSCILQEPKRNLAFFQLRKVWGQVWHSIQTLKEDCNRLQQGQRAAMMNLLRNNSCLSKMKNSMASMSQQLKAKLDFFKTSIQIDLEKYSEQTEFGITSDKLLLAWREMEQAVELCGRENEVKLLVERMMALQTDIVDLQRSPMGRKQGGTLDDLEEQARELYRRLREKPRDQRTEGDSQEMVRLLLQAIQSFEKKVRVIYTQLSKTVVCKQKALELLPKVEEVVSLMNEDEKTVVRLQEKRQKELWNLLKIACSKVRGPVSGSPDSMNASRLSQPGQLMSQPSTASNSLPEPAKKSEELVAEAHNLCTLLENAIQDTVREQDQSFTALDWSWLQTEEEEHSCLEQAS

[9] = target: T3, Inhibitor of nuclear factor kappa-B kinase subunit beta (Homo sapiens); conditions: at 1 µM
[10] = target: T4, Inhibitor of nuclear factor kappa-B kinase subunit epsilon (Homo sapiens) (UniProt Q14164); conditions: at 0.1 µM
T4 sequence (whole entry): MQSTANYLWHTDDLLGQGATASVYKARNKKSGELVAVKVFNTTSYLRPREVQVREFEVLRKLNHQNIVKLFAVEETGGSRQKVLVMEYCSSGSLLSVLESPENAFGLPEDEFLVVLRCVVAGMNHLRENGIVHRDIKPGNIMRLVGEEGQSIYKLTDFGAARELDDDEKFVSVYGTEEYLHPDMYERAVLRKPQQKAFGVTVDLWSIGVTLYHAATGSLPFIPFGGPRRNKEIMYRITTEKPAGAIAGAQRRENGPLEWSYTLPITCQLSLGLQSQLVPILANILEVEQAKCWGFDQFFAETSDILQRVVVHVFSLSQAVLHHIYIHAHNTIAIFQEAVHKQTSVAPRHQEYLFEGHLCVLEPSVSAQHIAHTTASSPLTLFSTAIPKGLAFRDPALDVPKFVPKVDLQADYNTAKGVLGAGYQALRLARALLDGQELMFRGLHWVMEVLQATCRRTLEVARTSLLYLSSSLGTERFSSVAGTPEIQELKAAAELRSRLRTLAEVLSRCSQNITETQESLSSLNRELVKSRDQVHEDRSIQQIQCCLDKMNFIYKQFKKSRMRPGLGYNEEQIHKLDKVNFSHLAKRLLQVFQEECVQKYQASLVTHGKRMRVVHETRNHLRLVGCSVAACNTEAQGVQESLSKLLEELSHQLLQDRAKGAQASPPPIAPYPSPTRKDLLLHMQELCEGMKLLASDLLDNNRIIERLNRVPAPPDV

[11] = target: T4, Inhibitor of nuclear factor kappa-B kinase subunit epsilon (Homo sapiens); conditions: at 1 µM
[12] = target: T5, Serine/threonine-protein kinase Nek1 (Homo sapiens) (UniProt Q96PY6); conditions: at 0.1 µM
T5 sequence (whole entry): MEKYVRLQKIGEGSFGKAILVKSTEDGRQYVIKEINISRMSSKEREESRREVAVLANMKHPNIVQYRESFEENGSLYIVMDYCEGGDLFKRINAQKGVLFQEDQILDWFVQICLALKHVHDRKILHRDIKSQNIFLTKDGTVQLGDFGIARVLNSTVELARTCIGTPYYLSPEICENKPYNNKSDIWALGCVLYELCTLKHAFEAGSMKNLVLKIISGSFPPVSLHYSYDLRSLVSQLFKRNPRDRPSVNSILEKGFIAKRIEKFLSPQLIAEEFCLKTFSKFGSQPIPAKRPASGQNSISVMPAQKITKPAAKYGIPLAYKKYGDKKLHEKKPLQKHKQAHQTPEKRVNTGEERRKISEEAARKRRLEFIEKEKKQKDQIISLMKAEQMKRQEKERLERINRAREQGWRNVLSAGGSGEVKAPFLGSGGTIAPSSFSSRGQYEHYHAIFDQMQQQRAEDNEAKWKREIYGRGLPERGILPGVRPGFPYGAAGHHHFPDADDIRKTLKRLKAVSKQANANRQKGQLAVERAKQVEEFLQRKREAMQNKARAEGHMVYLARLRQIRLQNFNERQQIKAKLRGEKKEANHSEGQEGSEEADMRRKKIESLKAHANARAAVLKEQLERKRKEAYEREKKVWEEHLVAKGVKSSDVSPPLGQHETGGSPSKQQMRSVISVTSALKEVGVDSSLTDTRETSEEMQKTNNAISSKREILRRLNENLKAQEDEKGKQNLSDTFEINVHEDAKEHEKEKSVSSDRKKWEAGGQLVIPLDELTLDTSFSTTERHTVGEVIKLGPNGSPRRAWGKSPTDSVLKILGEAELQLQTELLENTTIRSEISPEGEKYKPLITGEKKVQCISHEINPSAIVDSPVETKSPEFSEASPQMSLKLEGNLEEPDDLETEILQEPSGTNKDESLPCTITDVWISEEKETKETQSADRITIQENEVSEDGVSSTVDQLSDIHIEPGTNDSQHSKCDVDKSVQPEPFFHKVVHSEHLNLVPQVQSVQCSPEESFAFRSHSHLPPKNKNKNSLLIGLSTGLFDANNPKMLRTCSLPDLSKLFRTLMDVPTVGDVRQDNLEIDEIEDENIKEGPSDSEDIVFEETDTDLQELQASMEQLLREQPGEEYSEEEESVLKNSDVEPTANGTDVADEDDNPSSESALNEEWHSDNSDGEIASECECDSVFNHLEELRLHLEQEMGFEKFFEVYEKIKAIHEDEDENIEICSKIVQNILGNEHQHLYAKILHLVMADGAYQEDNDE

[13] = target: T5, Serine/threonine-protein kinase Nek1 (Homo sapiens); conditions: at 1 µM
[14] = target: T6, Serine/threonine-protein kinase Nek2 (Homo sapiens) (UniProt P51955); conditions: at 0.1 µM
T6 sequence (whole entry): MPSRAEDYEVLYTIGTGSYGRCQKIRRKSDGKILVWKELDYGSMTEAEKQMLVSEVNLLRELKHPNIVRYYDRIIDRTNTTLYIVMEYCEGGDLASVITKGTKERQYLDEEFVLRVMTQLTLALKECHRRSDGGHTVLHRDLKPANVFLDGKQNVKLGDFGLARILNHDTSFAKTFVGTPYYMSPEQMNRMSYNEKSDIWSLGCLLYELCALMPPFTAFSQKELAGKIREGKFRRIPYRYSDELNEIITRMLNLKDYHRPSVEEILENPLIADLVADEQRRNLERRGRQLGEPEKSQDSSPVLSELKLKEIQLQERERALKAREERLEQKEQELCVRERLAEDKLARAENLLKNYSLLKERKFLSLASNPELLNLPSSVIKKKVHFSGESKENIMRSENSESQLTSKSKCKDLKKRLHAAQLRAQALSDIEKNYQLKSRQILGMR

[15] = target: T6, Serine/threonine-protein kinase Nek2 (Homo sapiens); conditions: at 1 µM
[16] = target: Serine/threonine-protein kinase Nek6 (Homo sapiens) (UniProt Q9HC98); conditions: at 0.1 µM
[17] = target: Serine/threonine-protein kinase Nek6 (Homo sapiens) (UniProt Q9HC98); conditions: at 1 µM
[18] = target: Serine/threonine-protein kinase Nek7 (Homo sapiens) (UniProt Q8TDX7); conditions: at 0.1 µM
[19] = target: Serine/threonine-protein kinase Nek7 (Homo sapiens) (UniProt Q8TDX7); conditions: at 1 µM
[20] = target: T7, Serine/threonine-protein kinase Nek9 (Homo sapiens) (UniProt Q8TD19); conditions: at 0.1 µM;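 further: reported value is the mean percent inhibition of NEK9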
T7 sequence (whole entry): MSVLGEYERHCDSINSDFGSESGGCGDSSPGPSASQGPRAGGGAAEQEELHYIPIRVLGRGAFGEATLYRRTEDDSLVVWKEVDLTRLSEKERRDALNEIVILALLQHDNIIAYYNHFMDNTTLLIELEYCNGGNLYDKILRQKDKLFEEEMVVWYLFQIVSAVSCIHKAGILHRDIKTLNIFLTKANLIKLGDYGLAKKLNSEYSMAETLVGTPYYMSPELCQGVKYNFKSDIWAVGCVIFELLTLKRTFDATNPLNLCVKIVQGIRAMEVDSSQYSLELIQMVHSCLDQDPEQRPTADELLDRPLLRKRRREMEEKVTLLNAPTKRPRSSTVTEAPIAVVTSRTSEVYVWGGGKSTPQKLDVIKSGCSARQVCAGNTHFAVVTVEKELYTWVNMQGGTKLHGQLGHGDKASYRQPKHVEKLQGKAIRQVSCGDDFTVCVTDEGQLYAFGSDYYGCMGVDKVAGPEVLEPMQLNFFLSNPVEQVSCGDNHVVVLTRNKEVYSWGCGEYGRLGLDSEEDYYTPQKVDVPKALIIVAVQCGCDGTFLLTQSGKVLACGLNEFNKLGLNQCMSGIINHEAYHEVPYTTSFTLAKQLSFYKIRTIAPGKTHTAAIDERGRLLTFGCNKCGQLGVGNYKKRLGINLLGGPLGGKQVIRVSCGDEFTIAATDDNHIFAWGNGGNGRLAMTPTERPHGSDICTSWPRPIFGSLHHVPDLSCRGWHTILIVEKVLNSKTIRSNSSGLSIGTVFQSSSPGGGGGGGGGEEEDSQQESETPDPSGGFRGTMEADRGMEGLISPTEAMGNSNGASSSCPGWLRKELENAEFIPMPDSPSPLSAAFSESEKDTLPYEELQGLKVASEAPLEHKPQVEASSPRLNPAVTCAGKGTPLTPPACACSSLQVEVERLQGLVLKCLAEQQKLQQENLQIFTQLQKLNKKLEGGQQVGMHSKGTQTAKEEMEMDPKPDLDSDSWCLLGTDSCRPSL

Sequence of Casein kinase II subunit alpha (Homo sapiens) (P68400 whole entry, looked up): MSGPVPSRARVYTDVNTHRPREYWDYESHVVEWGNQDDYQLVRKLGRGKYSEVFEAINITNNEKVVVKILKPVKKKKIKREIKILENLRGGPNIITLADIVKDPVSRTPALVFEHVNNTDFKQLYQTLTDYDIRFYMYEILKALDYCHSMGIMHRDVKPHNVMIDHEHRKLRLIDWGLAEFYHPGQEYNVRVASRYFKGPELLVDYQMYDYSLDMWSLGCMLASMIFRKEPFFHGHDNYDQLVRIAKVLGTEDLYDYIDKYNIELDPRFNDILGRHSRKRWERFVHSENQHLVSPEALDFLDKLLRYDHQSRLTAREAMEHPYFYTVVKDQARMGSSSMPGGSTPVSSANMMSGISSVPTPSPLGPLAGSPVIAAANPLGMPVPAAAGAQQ
Sequence of Sphingosine kinase 1 (Homo sapiens) (Q9NYA1 whole entry): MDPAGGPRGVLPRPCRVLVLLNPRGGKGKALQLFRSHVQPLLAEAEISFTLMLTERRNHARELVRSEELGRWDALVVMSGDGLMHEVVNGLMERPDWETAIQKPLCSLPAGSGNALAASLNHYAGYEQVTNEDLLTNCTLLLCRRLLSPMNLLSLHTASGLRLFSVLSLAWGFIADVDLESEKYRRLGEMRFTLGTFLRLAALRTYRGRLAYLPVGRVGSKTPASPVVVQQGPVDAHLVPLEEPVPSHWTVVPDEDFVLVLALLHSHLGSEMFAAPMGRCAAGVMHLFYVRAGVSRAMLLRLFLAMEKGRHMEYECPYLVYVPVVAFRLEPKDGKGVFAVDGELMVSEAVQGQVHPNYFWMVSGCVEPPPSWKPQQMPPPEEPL
Sequence of Serine/threonine-protein kinase Nek6 (Homo sapiens) (Q9HC98 whole entry): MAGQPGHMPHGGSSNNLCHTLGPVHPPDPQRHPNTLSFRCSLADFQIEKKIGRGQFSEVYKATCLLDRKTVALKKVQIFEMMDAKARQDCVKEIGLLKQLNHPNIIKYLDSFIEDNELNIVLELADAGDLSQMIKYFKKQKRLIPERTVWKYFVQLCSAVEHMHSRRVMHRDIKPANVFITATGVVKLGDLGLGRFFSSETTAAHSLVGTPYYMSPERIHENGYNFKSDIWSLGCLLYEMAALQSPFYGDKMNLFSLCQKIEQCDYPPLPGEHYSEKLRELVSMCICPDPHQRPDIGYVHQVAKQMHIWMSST
Sequence of Serine/threonine-protein kinase Nek7 (Homo sapiens) (Q8TDX7 whole entry, looked up): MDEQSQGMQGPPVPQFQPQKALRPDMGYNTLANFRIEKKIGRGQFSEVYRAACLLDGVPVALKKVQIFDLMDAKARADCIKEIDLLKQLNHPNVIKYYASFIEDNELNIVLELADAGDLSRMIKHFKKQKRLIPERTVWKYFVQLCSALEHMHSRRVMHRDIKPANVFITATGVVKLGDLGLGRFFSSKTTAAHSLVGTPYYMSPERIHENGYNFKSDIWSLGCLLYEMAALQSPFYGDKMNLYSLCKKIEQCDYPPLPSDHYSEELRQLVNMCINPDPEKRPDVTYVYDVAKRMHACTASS

SMILES	inhibition [1] [%]	inhibition [2] [%]	inhibition [3] [%]	inhibition [4] [%]	inhibition [5] [%]	inhibition [6] [%]	inhibition [7] [%]	inhibition [8] [%]	inhibition [9] [%]	inhibition [10] [%]	inhibition [11] [%]	inhibition [12] [%]	inhibition [13] [%]	inhibition [14] [%]	inhibition [15] [%]	inhibition [16] [%]	inhibition [17] [%]	inhibition [18] [%]	inhibition [19] [%]	inhibition [20] [%]
Cc1nn(C)c2cc(N(C)c3ccnc(Nc4cccc(S(N)(=O)=O)c4)n3)ccc12	1.31	0.44	0.14	2.59	1.94	2.21	3.6	4.27	4.54	4.1	4.76	2.28	3.95	3.82	5.14	0.43	1.3	5.76	3.53	8.48
CS(=O)(=O)CCN(CC#N)Cc1ccc(-c2ccc3ncnc(Nc4ccc(OCc5cccc(F)c5)c(Cl)c4)c3c2)o1	-0.02	-0.3	-0.75	5.37	1.72	4.16	2.09	3.6	3.73	1.37	1.93	0.91	1.78	3.59	2.16	2.16	-0.23	2.49	7.27	2.5
COc1ccc(COc2ccc(Cc3cnc(N)nc3N)cc2OC)cc1	-2.38	0.09	-0.88	-2.39	-8.59	2.25	-7.71	-1.1	-1.34	-1.79	-2.21	1.41	1.56	-0.14	-1.4	-0.54	-3.71	2.81	1.75	0.22
